MITF act: MITF TRPM1 promoter activation in melanoma cells; activation, % at 12.5 µM; 300,000 tested, 0.75% active; SK-MEL-5 TRPM1-promoter luciferase, 24 h; % of positive control, neutral wells = 0;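 active = mean activation of at least 80% with every replicate also reaching 80%; inconclusive = mean reaches 80% but some replicate falls short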
Statin myotox sup: protects C2C12 myotubes from simvastatin toxicity. ATP luminescence, 48 h; scaled: DMSO 0, geranylgeraniol control 100. rescue of ATP level, % at 7.49 µM. 330,000 tested, 0.78% active. AID 602340;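 active = mean ATP rescue above about 67%, or every replicate alone reaching that limit, limit read from the data, passing the limit was not always enough; inconclusive = no clear call, values can overlap the other calls; inactive = mean under the limit and some replicate under it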;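 also: myotubes were challenged with 10 µM simvastatin during compound exposure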
FXN GAA850 act: activators of GAA850 frataxin (FXN) promoter. HEK293 lucGAA850 FXN promoter luciferase reporter, 24 h; percent of 10 µM SAHA response. activation, % at 6 µM. 360,000 tested, 0.56% active;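 active = activation above the average of all compounds screened plus 3 SD, cutoff fixed separately per campaign, cut at about 7.5% in these data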
esBAF inh: SWI/SNF esBAF complex inhibition | mouse ES cells, Bmi1-luciferase knock-in reporter, 24 h; 100% = twice the neutral-well signal | reporter increase, % at 12.5 µM | 350,000 tested, 2% active; in the data active = activation above about 40%; inconclusive = no clear call, values can overlap the other calls;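 also: a rise in the Bmi1 reporter signal indicates esBAF inhibition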
Wnt bcat act: activates Wnt/beta-catenin signaling in a reporter cell assay; activator, plate reader; activation, % at 9.35 µM; 300,000 tested, 1.2% active; AID 743398; in the data active = activation above about 30%, passing the limit was not always enough; inconclusive = no clear call, values can overlap the other calls
Numbers stand for hits; 0 = inactive; ? = inconclusive; - = no result given. An excerpt weighted towards active compounds, which were near 3.3% of everything screened.

SMILES	MITF act	Statin myotox sup	FXN GAA850 act	esBAF inh	Wnt bcat act
COc1ccc(CSc2nc3ccccc3[nH]2)cc1	0	0	0	0	0
COc1ccc(NC(=O)Nc2ccc3c(c2)[C@@H]2C[C@H](CC(=O)NCc4ccccn4)O[C@@H](CO)[C@@H]2O3)cc1	-	0	-	0	-
CCCC#Cc1cnc2c(c1)C(=O)N([C@H](C)CO)C[C@H](C)[C@H](CN(C)C(=O)Nc1ccc(OC)cc1)O2	-	0	-	0	-
O=C(Nc1ccc(F)cc1)N[C@H]1CC[C@H](CCNS(=O)(=O)c2ccccc2F)O[C@H]1CO	-	0	-	0	-
O=C(Nc1nc(-c2ccc(F)c(F)c2)cs1)C1=COCCO1	0	0	0	53	0
CSc1nc(-c2ccc(Cl)cc2)nn1S(=O)(=O)c1ccccc1	0	0	0	?	-
CC(C)=CC(=O)Nc1ccc(OCc2ccccc2)cc1	0	0	0	50	41
Cc1cc(C)c(C#N)c(N2CCSCC2)n1	0	0	0	0	62
Cc1sc(NC(=O)c2ccc(Cl)s2)c(C(N)=O)c1C	0	0	0	0	42
COc1cccc(NC(=O)c2ccccc2)c1	104.5	0	0	0	0
COc1cccc(NC(=O)c2nn(C)cc2Br)c1	0	0	0	54.8	-
O=C(CC1C(=O)OCN1C(=O)OCc1ccccc1)OCC(=O)c1ccccc1 (stereo not given)	-	103	0	0	0
COc1ccc(NC(=O)CN(C)CC(=O)Nc2ccc(Cl)c(S(=O)(=O)N(C)C)c2)cc1	0	0	0	0	0
O=c1oc2c(O)cccc2cc1-c1nc2ccccc2[nH]1	0	0	0	0	36
C[C@H]1CN([C@@H](C)CO)C(=O)c2cccc(NS(=O)(=O)c3ccc(F)cc3)c2O[C@H]1CN(C)C(=O)Nc1cccc2ccccc12	-	0	-	0	-
O=c1[nH]cccc1-c1nc2ccccc2[nH]1	0	0	0	0	0
CC(=O)NC1CCC(OC(=O)Nc2ccccc2)CC1 (stereo not given)	0	0	0	53	0
COCC(=O)Nc1ccc2c(c1)C(=O)N(C)C[C@@H](OC)[C@@H](C)CN(CCC(F)(F)F)[C@H](C)CO2	-	0	-	0	-
CCOC(=O)c1c(NC(=O)c2cc(C)oc2C)sc(C(=O)Nc2ccc(Cl)cc2)c1C	0	0	0	?	42
CO[C@H]1CC[C@@H]2CCOc3ccc(C#N)cc3C(=O)N(C)C[C@@H](OC)[C@@H](C)C(=O)N(C)C[C@H]1O2	-	75	-	0	-
COc1ccccc1-c1ccc([C@H]2[C@@H](CO)N3CCCCN(C(=O)NC4CCCC4)C[C@H]23)cc1	-	0	-	0	-
COC(=O)c1cccc(NC(=O)c2ccc(OC)c(Cl)c2)c1	0	0	0	0	0
Cc1ccc(Cc2nnc3n(-c4ccccc4)nc(C(=O)c4ccccc4)n3c2=O)cc1	0	91	0	0	0
Cc1ccc(C)c(Cn2nnc(C(=O)Nc3ccc4c(c3)OCCO4)c2N)c1	85	0	0	64	0
CCOCCn1c(COc2ccc(C)cc2)nc2ccccc21	0	-	0	-	0
SMILES	MITF act	Statin myotox sup	FXN GAA850 act	esBAF inh	Wnt bcat act
C[C@H](CO)N1C[C@H](C)[C@H](CN(C)CC2CCOCC2)Oc2cc(C#Cc3ccccc3F)ccc2S1(=O)=O	-	0	-	0	-
O=c1c2ccccc2nc2c3ccccc3c(NCc3ccccn3)nn12	0	-	0	-	49
CC(C)NC(=O)Nc1ccc2c(c1)CC(=O)N([C@@H](C)CO)C[C@@H](C)[C@H](CN(C)C(=O)NC(C)C)O2	-	0	-	0	-
CCOc1ccc2oc(C(=O)Nc3ccc(N4CCOCC4)cc3)c(C)c2c1	0	0	0	0	0
O=C(/C(=C(\O)c1ccccc1)c1nc2ccccc2[nH]1)c1ccccc1	0	0	0	0	0
O=S(=O)(NCC(c1ccccc1)N1CCC(O)CC1)c1ccc(Cl)cc1 (stereo not given)	0	0	0	0	0
CCCc1cc(Nc2c(C)n(C)n(-c3ccccc3)c2=O)n2c(nc3ccccc32)c1C#N	0	104	0	0	0

Screens as filed in PubChem BioAssay.
